Measured values from PubChem BioAssay (EPA / NIEHS).
Results filed as inconclusive are left out. Active and inactive are the calls of the source. The calls were made as follows: active = hit-call score of the fitted dose curve at least 0.9, where 1 is the maximum; inconclusive = response in the unintended direction; inactive = score below 0.9.

Legend:
[1] = Tanguay_ZF_120hpf_AXIS_legacy: (Legacy) Oregon State University Tanguay Lab 120 Hour Post-fertilization zebrafish Assay for Body Axis Malformation (AID 2283635);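 as to AC50: potency for an increased fraction of larvae scored with body axis malformation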
Procedure, shortened: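 Each dechorionated embryo was exposed alone from 6 hpf, with DMSO at 0.64% (vol/vol) and trimethyltin chloride 5 uM as positive control. Axis malformation was recorded at 120 hpf unless the embryo had died.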

[2] = Tanguay_ZF_120hpf_EYE_legacy: (Legacy) Oregon State University Tanguay Lab 120 Hour Post-fertilization zebrafish Assay for Eye Malformation (AID 2283636);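 also: binary presence or absence of eye malformation scored by brightfield in 120 hpf larvae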
Procedure, shortened: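 Dechorionated wild-type Tropical 5D zebrafish embryos were exposed statically from 6 hpf, one per well, to 120 hpf at 28C in sealed, foil-covered plates with 0.64% DMSO. Eye malformation was scored present/absent by brightfield microscopy against DMSO controls.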

[3] = Tanguay_ZF_120hpf_SNOU_legacy: (Legacy) Oregon State University Tanguay Lab 120 Hour Post-fertilization zebrafish Assay for Snout Malformation (AID 2283637)
Procedure, shortened: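 Tropical 5D wild-type zebrafish embryos, dechorionated with pronase at 4 hpf, were exposed singly from 6 hpf to 120 hpf statically at 28C in 0.64% DMSO. Snout malformation was scored present/absent by brightfield microscopy, fitted against DMSO.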

[4] = Tanguay_ZF_120hpf_JAW_legacy: (Legacy) Oregon State University Tanguay Lab 120 Hour Post-fertilization zebrafish Assay for Jaw Malformation (AID 2283638);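 as to AC50: active means more embryos with jaw malformation than DMSO controls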
Procedure, shortened: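 Wild-type 5D embryos, chorion removed at 4 hpf, dosed singly from 6 hpf; 28C static, sealed, foil-covered, to 120 hpf. Endpoint: jaw defect yes/no (brightfield); mortality excludes scoring.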

[5] = Tanguay_ZF_120hpf_OTIC_legacy: (Legacy) Oregon State University Tanguay Lab 120 Hour Post-fertilization zebrafish Assay for Otic Vesicle Malformation (AID 2283639)
Procedure, shortened: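 Tropical 5D wild-type zebrafish embryos statically exposed in 0.64% DMSO at 28C until 120 hpf; 5uM trimethyltin chloride as positive control. Otic vesicle malformation scored present/absent by brightfield; dead embryos not scored; gain fitted versus DMSO.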

[6] = Tanguay_ZF_120hpf_PE_legacy: (Legacy) Oregon State University Tanguay Lab 120 Hour Post-fertilization zebrafish Assay for Pericardial Edema (AID 2283640);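 as to AC50: potency for increased incidence of pericardial edema versus DMSO baseline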
Procedure, shortened: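 Zebrafish larvae are exposed from early development to 120 hpf at 28C, with 0.64% DMSO final. Each surviving larva receives a yes/no pericardial edema call by brightfield imaging, analysed relative to the DMSO baseline.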

[7] = Tanguay_ZF_120hpf_BRAI_legacy: (Legacy) Oregon State University Tanguay Lab 120 Hour Post-fertilization zebrafish Assay for Brain Malformation (AID 2283641)
Procedure, shortened: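 Static exposure of staged wild-type embryos until 120 hpf, kept at 28C with light excluded and final DMSO of 0.64% (vol/vol). Presence or absence of brain malformation was noted under brightfield; mortality precluded scoring.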

[8] = Tanguay_ZF_120hpf_SOMI_legacy: (Legacy) Oregon State University Tanguay Lab 120 Hour Post-fertilization zebrafish Assay for Somite Malformation (AID 2283647)
Procedure, shortened: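 Somitogenesis defects are recorded as binary calls in whole larvae at 120 hpf after continuous static chemical exposure starting at 6 hpf in dechorionated 5D embryos. DMSO serves as negative control and baseline.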

[9] = Tanguay_ZF_120hpf_PFIN_legacy: (Legacy) Oregon State University Tanguay Lab 120 Hour Post-fertilization zebrafish Assay for Pectoral Fin Malformation (AID 2283648);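 also: each larva judged yes or no for fin defect by brightfield with dead larvae skipped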
Procedure, shortened: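 Tropical 5D wild-type embryos, dechorionated with pronase at 4 hpf, were placed singly in wells at 6 hpf and statically exposed until 120 hpf at 28C, sealed and dark, with 0.64% (vol/vol) final DMSO; pectoral fin malformation scored present/absent.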

[10] = Tanguay_ZF_120hpf_CFIN_legacy: (Legacy) Oregon State University Tanguay Lab 120 Hour Post-fertilization zebrafish Assay for Caudal Fin Malformation (AID 2283649)
Procedure, shortened: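 Single dechorionated 5D wild-type embryos are dosed at 6 hpf (final DMSO 0.64%) and held statically at 28C. Caudal fin malformation is recorded as present or absent at 120 hpf under brightfield, excluding dead embryos.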

[11] = Tanguay_ZF_120hpf_PIG_legacy: (Legacy) Oregon State University Tanguay Lab 120 Hour Post-fertilization zebrafish Assay for Pigmentation Malformation (AID 2283650)
Procedure, shortened: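 Tropical 5D wild-type zebrafish embryos, dechorionated with pronase at 4 hpf, were exposed singly from 6 hpf to 120 hpf statically at 28C in sealed, dark plates with 0.64% DMSO; pigmentation scored present/absent by brightfield microscopy, fitted against DMSO.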

[12] = Tanguay_ZF_120hpf_CIRC_legacy: (Legacy) Oregon State University Tanguay Lab 120 Hour Post-fertilization zebrafish Assay for Circulatory Malformation (AID 2283651)
Procedure, shortened: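 Dechorionated wild-type 5D zebrafish embryos, one per well, statically exposed from 6 to 120 hpf at 28C with 0.64% DMSO; circulatory malformation scored present/absent by brightfield microscopy at 120 hpf, dead embryos excluded.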

[13] = Tanguay_ZF_120hpf_SWIM_legacy: (Legacy) Oregon State University Tanguay Lab 120 Hour Post-fertilization zebrafish Assay for Swim Bladder Malformation (AID 2283654);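 also: swim bladder malformation in each larva scored yes or no under brightfield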
Procedure, shortened: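 Dechorionated Tropical 5D wild-type embryos, placed singly from 6 hpf, were statically exposed at 28C to 120 hpf with 0.64% DMSO final; swim bladder malformation was scored present/absent by brightfield microscopy, gain of signal relative to DMSO controls.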

[14] = Tanguay_ZF_120hpf_TRUN_legacy: (Legacy) Oregon State University Tanguay Lab 120 Hour Post-fertilization zebrafish Assay for Truncated Body (AID 2283655)
Procedure, shortened: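 Single dechorionated zebrafish embryos received test chemical from 6 hpf in 0.64% DMSO, kept at 28C. At 120 hpf, brightfield inspection noted any truncated body.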

[15] = Tanguay_ZF_120hpf_NC_legacy: (Legacy) Oregon State University Tanguay Lab 120 Hour Post-fertilization zebrafish Assay for Notochord and Tail Malformation (AID 2283656)
Procedure, shortened: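 Dechorionated Tropical 5D wild-type zebrafish embryos, one per well from 6 hpf, statically exposed to 120 hpf at 28C in 0.64% DMSO final. Notochord distortion scored present/absent by brightfield; dead embryos excluded.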

[16] = system: Thyroperoxidase (TPO), gene 54314; test: CCTE_Simmons_AUR_rTPO: CCTE's Amplex UltraRed Assay for Thyroperoxidase (TPO) Inhibition, Simmons Lab (AID 2283662);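 also: potency for loss of signal meaning inhibition of peroxidase activity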
Procedure, shortened: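 Rat thyroid microsomes (5 ug protein) with 25 uM Amplex UltraRed and 300 uM H2O2 in 200 mM phosphate buffer, 30 min at 37C in dark; fluorescence 544/590 nm. Eight concentrations, 5 nM–87.5 uM final, 0.5% DMSO, triplicate biological replicates.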

Measured: AC50

C1=CCCC=CCCC=CCC1
not listed: [16]
inactive: all other assays above

COCCOc1cc2cc(C(=O)NC3CCN(C(C)C)CC3)n(CC(=O)Nc3ccc(Cl)cn3)c2cn1
not listed: [15] | [16]
inactive: all other assays above

CNCc1ccc(NC(=O)c2c[nH]c3c2C(=O)CCC3)cc1
not listed: [16]
inactive: all other assays above

Cn1c(=O)cc(Oc2ccc(F)cc2F)c2cnc(NCC(C)(C)O)nc21
active: [6] 10.3 µM
not listed: [16]
inactive: all other assays above

O=C(O)c1cccc(N(Cc2cccnc2)c2ccc(OC(F)F)c(OC(F)F)c2)c1
active: [16] 31.2 µM
not listed: [11]
inactive: all other assays above

CCCCCCCCCCCCCCCO
not listed: [8] | [16]
inactive: all other assays above

COC(=O)c1c(Cl)c(Cl)c(C(=O)OC)c(Cl)c1Cl
not listed: [9] | [11] | [16]
inactive: all other assays above

Cn1c(=O)c2c(ncn2C)n(C)c1=O
not listed: [16]
inactive: all other assays above

Cc1ccc(C)c(O)c1
not listed: [16]
inactive: all other assays above

CC(C)=CCC/C(C)=C/CO
active: [1] 23.6 µM | [10] 31.6 µM
not listed: [16]
inactive: all other assays above

CCOC(=O)CC(CC(=O)OCC)(OC(C)=O)C(=O)OCC
not listed: [14] | [15] | [16]
inactive: all other assays above

CCN(C(=O)c1cc(C)cc(OC[C@H](C)Nc2ccncc2)c1)C(C)C
not listed: [13] | [16]
inactive: all other assays above

O=C1OC(=O)C2C3C=CC(C3)C12 (stereo unspecified)
not listed: [11] | [16]
inactive: all other assays above

O=c1n(CC2CO2)c(=O)n(CC2CO2)c(=O)n1CC1CO1 (stereo unspecified)
active: [16] 21.1 µM
inactive: all other assays above

C1N2CN3CN1CN(C2)C3
not listed: [11] | [14] | [16]
inactive: all other assays above

COc1ccc(-n2nc(C(F)F)cc2-c2ccc(S(C)=O)cc2)cc1 (stereo unspecified)
active: [1] 47 µM | [2] 51.6 µM | [3] 40.4 µM | [4] 46.7 µM | [6] 37.7 µM | [7] 40.4 µM | [9] 48.1 µM | [10] 12.8 µM
inactive: [5] | [8] | [11] | [12] | [13] | [14] | [15]
